PPC-1+TRAIL kill = PPC-1 cancer cell killing with TRAIL present; PPC-1 cells + TRAIL, ATPLite viability luminescence; cell killing (% activity), % at 4 µM or 5 µM; 220,000 tested, 0.41% active;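 active = cell killing above 50% in the first pass at 4 µM, then a duplicate retest at 5 µM averaging 50% or more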
Peg3 prom inh-1 = reduces Peg3 promoter-driven luciferase expression in HeLa; HeLa PEG-Prom luciferase reporter, luminescence, overnight; inhibition, % at 20 µM; 360,000 tested, 1.7% active;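 active = inhibition of at least 50% at 20 µM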
HIF-2a inh = blocks HIF-2a reporter activity; 786-0 RCC cells HIF-2a reporter, luciferase luminescence, overnight; inhibition, % at 18.8 µM; 360,000 tested, 0.72% active; AID 624352;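 active = inhibition of the luminescence signal of 40% or more relative to plate controls, in a single-dose primary screen at 18.75 µM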
C8 TRAIL sens = sensitizes caspase-8 expressing cells to TRAIL; NB7+C8 cells + TRAIL, ATPlite viability luminescence; inhibition (viability loss, TRAIL sensitization), % at 10 µM; 360,000 tested, 1% active; AID 624354;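 active = compounds causing at least 50% loss of cell viability in the single-dose screen, relative to plate controls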
CF NFkB inh = cystic fibrosis NF-kB activation inhibition | KKLEB NF-kB-GFP reporter, PAF-induced, GFP fluorescence overnight | inhibition, % at 5 µM | 360,000 tested, 0.86% active | AID 588850;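 active = at least 50% inhibition at 5 µM, scaled per plate between neutral and stimulator controls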;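 also: PAF is a Pseudomonas aeruginosa culture filtrate used as stimulus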
KKLEB cytotox = reduces viability of KKLEB cystic fibrosis airway cells. KKLEB CF airway cells viability, ATPlite luminescence, overnight; stronger effect = lower value; cells stimulated with P. aeruginosa culture filtrate. activity change (cytotoxicity), % at 5 µM. 360,000 tested, 0.36% active. AID 602141;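 active = corrected activity change at or below -50% at 5 µM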
Peg3 prom inh-2 = confirmation of Peg3 promoter inhibitors; shares compounds with Peg3 prom inh-1; HeLa PEG-Prom luciferase reporter, luminescence, overnight; inhibition, % at 20 µM; 1,300 tested, 84% active; AID 602417;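 active = at 20 µM dose, 40% or more inhibition averaged across four replicates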
CF NFkB conf = CF NF-kB inhibition confirmation, single concentration. shares compounds with CF NFkB inh. 1,300 tested, 64% active. inhibition, % at 5 µM. AID 602472. KKLEB CF airway cells, PAF-induced NF-kB-GFP fluorescence, overnight; in the data active = inhibition above about 40%;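 also: stimulus PAF is a Pseudomonas aeruginosa filtrate and not platelet activating factor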
Mdm2 MdmX conf = confirmation of inhibitors of human Mdm2/MdmX interaction, set 2. shares compounds with HIF-2a inh. SaOS-2 split-luciferase Mdm2/MdmX complementation, luminescence. inhibition, % at 8 µM. 740 tested, 99% active;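 active = mean inhibition of the luminescence signal across two replicates at or above 26 percent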
Target sequence (O15151 whole entry, looked up): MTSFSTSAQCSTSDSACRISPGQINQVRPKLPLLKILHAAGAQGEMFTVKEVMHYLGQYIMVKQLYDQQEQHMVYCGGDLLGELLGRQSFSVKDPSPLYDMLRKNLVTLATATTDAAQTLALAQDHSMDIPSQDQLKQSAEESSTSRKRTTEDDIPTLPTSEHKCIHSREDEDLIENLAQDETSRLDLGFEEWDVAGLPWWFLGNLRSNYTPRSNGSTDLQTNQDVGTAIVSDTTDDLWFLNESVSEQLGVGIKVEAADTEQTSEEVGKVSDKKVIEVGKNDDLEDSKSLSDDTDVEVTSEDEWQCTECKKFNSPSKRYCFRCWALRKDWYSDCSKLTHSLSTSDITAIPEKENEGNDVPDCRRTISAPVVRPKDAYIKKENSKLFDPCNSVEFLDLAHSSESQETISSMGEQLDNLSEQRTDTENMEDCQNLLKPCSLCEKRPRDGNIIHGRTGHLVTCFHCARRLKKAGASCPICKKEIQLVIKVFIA
Target sequence (Q00987 whole entry, looked up): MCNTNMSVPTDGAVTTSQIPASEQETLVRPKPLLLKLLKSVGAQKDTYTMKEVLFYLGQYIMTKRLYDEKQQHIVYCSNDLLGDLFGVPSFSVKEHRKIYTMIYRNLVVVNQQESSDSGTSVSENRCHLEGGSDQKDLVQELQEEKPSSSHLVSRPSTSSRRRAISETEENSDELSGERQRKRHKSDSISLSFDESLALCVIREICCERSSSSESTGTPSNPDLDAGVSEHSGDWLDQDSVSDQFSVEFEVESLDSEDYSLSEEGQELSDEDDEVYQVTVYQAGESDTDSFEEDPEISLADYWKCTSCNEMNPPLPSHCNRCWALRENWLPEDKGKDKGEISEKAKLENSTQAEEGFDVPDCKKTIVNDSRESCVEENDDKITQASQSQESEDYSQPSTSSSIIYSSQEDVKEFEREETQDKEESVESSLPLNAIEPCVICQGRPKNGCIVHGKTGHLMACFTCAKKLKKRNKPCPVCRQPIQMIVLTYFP
HIF-2a inh conf = HIF-2a inhibition, single concentration confirmation; 786-0 RCC cells, HIF-2a luciferase reporter luminescence, overnight; shares compounds with HIF-2a inh; 1,800 tested, 56% active; inhibition, % at 18.8 µM; AID 651580;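 active = mean inhibition across four replicates of at least 40 percent at the single tested concentration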
HIF-1a counter = counter-screen for HIF-2a inhibitors: HIF-1a inhibition in MiaPaCa-2 cells; inhibition, % at 18.8 µM; MiaPaCa-2 HIF-1a luciferase reporter, desferoxamine, overnight; shares compounds with HIF-2a inh; 1,800 tested, 72% active;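 active = mean inhibition of the reporter signal across four replicates at the single tested dose of 50% or more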
Each line names hits and unclear results; the compound was inactive in the other large screens (follow-up assays come after a bar, where shown). Only some compounds are listed: those with a hit (about 3.1% of all), similar ones and a draw of the others.

C=C1CC2(OC1=O)c1ccccc1CCc1ccccc12	Peg3 prom inh-1 97, HIF-2a inh 90, C8 TRAIL sens 91, CF NFkB inh 89, KKLEB cytotox -85 (no result: PPC-1+TRAIL kill) | Peg3 prom inh-2 97 | HIF-2a inh conf 98 | HIF-1a counter 107
COc1ccc(C(=O)c2[nH]c(N)c(C(=O)NCCc3c[nH]c4ccccc34)c2-c2ccc(C(F)(F)F)cc2)cc1	none (no result: PPC-1+TRAIL kill, Peg3 prom inh-1, CF NFkB inh, KKLEB cytotox)
CN(C)CCNc1ncnc2c1sc1nc(N3CCOCC3)c3c(c12)CC(C)(C)SC3	Peg3 prom inh-1 81, HIF-2a inh 54 | Peg3 prom inh-2 94 | HIF-2a inh conf inactive | HIF-1a counter 80
COc1ccc(NC(=O)Nc2nnc(C(C)(C)C)s2)cc1	none
Cc1ccc(S(=O)(=O)NC(CC(C)C)C(=O)NCC(c2ccco2)N2CCCCC2)cc1 (configuration not stated)	Peg3 prom inh-1 75, HIF-2a inh 80 (no result: PPC-1+TRAIL kill) | Peg3 prom inh-2 85 | HIF-2a inh conf 88 | HIF-1a counter 93
CC[C@H](CO)Oc1cc(NCc2cccc(N)c2)c2ncn(C(C)C)c2c1	none (no result: PPC-1+TRAIL kill, Peg3 prom inh-1, CF NFkB inh, KKLEB cytotox)
COc1cc(CNC(=O)Nc2cccn3nc(COCCO)nc23)cc(OC)c1OC	none (no result: PPC-1+TRAIL kill)
O=[N+]([O-])c1ccc(-c2ccc(/C=N/Nc3nc(NCc4ccccc4)nc(N4CCOCC4)n3)o2)cc1	Peg3 prom inh-1 99, HIF-2a inh 59, CF NFkB inh 51, KKLEB cytotox -90 (no result: PPC-1+TRAIL kill) | Peg3 prom inh-2 80 | Mdm2 MdmX conf 102 | HIF-2a inh conf inactive | HIF-1a counter inactive
COc1ccc(C(=O)Nc2nc3ccccc3s2)c(OC)c1	Peg3 prom inh-1 107, HIF-2a inh 92, C8 TRAIL sens 92, KKLEB cytotox -88 (no result: PPC-1+TRAIL kill) | Peg3 prom inh-2 99 | Mdm2 MdmX conf 97
CC(=O)c1c(NCCc2ccccc2)nc(=S)n(-c2ccccc2)c1C	Peg3 prom inh-1 101, HIF-2a inh 92 | Peg3 prom inh-2 99 | HIF-2a inh conf inactive | HIF-1a counter inactive
CC(C)(C)SCCNS(=O)(=O)c1ccc(F)cc1	none
CN(C)c1ccc(C(=O)N2CCN(C(=O)C3CCCO3)CC2)cc1 (configuration not stated)	none (no result: PPC-1+TRAIL kill)
COC(=O)Cc1[nH]n(-c2nc3ccccc3s2)c(=O)c1C(C)=Nc1ccc(Cl)cc1	Peg3 prom inh-1 94, HIF-2a inh 85 | Peg3 prom inh-2 94 | HIF-2a inh conf 93 | HIF-1a counter 102
COc1ccc(S(=O)(=O)N(C)C2(C)CCS(=O)(=O)C2)cc1OC (configuration not stated)	none (no result: PPC-1+TRAIL kill)
C(=N\Nc1nn2cnnc2c2ccccc12)/c1ccco1	none
COc1ccc(Nc2oc(COc3ccccc3OC)nc2C#N)cc1	Peg3 prom inh-1 77, HIF-2a inh 59 | Peg3 prom inh-2 51 | HIF-2a inh conf 62 | HIF-1a counter 57
Cc1ccc(C(=O)Nc2ncc([N+](=O)[O-])s2)cc1	Peg3 prom inh-1 76, HIF-2a inh 53, C8 TRAIL sens 77 (no result: PPC-1+TRAIL kill) | Peg3 prom inh-2 56 | HIF-2a inh conf 80 | HIF-1a counter 93
COC(=O)c1ccc(C2c3[nH]c4ccccc4c3C[C@H]3C(=O)N(C)CC(=O)N23)cc1 (some centres not stated)	none (no result: PPC-1+TRAIL kill)
O=C(O)c1cccc(N/N=C/c2sc(N3CCOCC3)nc2-c2ccccc2)c1	none
CCOc1ccc(NC(=O)NC2(C(=O)NCc3ccco3)CCCCC2)cc1	none (no result: PPC-1+TRAIL kill)
O=C1NC(Cc2ccc(O)cc2)c2nc3ccc(Br)cc3c(=O)n2-c2cc3ccccc3cc21 (configuration not stated)	none (no result: PPC-1+TRAIL kill)
COC(=O)Cc1[nH]n(-c2nc3ccccc3s2)c(=O)c1C(C)=Nc1ccc(C)cc1	Peg3 prom inh-1 91, HIF-2a inh 87 | Peg3 prom inh-2 94 | HIF-2a inh conf 92 | HIF-1a counter 102
O=[N+]([O-])c1nn(-c2ccc3c(c2)OCCO3)n(O)c1=Nc1ccc(Cl)cc1	Peg3 prom inh-1 72, HIF-2a inh 61 | Peg3 prom inh-2 74 | HIF-2a inh conf 77 | HIF-1a counter 100
Cc1ccc(S(=O)(=O)Nc2ccc3c4c(cccc24)CC3)c(C)c1	none (no result: PPC-1+TRAIL kill)
Cc1cc(C)c2nc(Nc3nc(-c4ccccc4)cc(=O)[nH]3)nc(C)c2c1	none
CCc1ccc(-c2cc3c(=O)n(CC(=O)NCCCN4CCC(Cc5ccccc5)CC4)nc(C)n3n2)cc1	Peg3 prom inh-1 100, C8 TRAIL sens 91 (no result: PPC-1+TRAIL kill) | Peg3 prom inh-2 98 | Mdm2 MdmX conf 103
COC(=O)C1C=CC(OC2OC(COC(C)=O)C(OC(C)=O)C(OC(C)=O)C2OC(C)=O)n2c(=O)n(-c3ccccc3)c(=O)n21 (configuration not stated)	Peg3 prom inh-1 107, HIF-2a inh 85, CF NFkB inh 80 (no result: PPC-1+TRAIL kill) | Peg3 prom inh-2 101 | CF NFkB conf 64 | HIF-2a inh conf 93 | HIF-1a counter 106
C=C1CC(COc2ccc3c(C)c(Cl)c(=O)oc3c2)(c2ccccc2)OC1=O (configuration not stated)	Peg3 prom inh-1 98, HIF-2a inh 85, C8 TRAIL sens 90, CF NFkB inh 91, KKLEB cytotox -71 (no result: PPC-1+TRAIL kill) | Peg3 prom inh-2 98 | HIF-2a inh conf 71 | HIF-1a counter 105
COc1cc2cc(C(=O)NC(C)c3cccc4ccccc34)c(N)nc2cc1OC (configuration not stated)	none (no result: PPC-1+TRAIL kill, Peg3 prom inh-1, CF NFkB inh, KKLEB cytotox)
O=C(CCNS(=O)(=O)c1ccc(F)c(Cl)c1)NCc1ccccc1F	none (no result: PPC-1+TRAIL kill)
Cc1ccc(S(=O)(=O)N(C)c2ccc(C(=O)Nc3ccccc3C(=O)N3CCOCC3)cc2)cc1	none (no result: PPC-1+TRAIL kill)
C[C@@H](NC(=O)c1[nH]cnc1C(=O)Nc1ccccc1F)c1ccccc1	none (no result: PPC-1+TRAIL kill)
COc1cccc(CN2CC(C(=O)NCCCn3cccn3)CCC2=O)c1 (configuration not stated)	none (no result: PPC-1+TRAIL kill)
COc1ccc2c(c1OC)C(=O)OC2C1c2c(cc3c(c2OC)OCO3)CCN1C (configuration not stated)	none
